# ChEMBL document CHEMBL2218924, “A broad activity screen in support of a chemogenomic map for kinase signalling research and drug discovery” (Biochem J, 2013)
# Columns and labels:
# [1] = target: Tyrosine-protein kinase Yes (Homo sapiens) (UniProt P07947); conditions: at 1 µM
# [2] = target: Tyrosine-protein kinase Yes (Homo sapiens) (UniProt P07947); conditions: at 10 µM
# [3] = target: T1, Tyrosine-protein kinase ZAP-70 (Homo sapiens) (UniProt P43403); conditions: at 1 µM
# T1 sequence (whole entry): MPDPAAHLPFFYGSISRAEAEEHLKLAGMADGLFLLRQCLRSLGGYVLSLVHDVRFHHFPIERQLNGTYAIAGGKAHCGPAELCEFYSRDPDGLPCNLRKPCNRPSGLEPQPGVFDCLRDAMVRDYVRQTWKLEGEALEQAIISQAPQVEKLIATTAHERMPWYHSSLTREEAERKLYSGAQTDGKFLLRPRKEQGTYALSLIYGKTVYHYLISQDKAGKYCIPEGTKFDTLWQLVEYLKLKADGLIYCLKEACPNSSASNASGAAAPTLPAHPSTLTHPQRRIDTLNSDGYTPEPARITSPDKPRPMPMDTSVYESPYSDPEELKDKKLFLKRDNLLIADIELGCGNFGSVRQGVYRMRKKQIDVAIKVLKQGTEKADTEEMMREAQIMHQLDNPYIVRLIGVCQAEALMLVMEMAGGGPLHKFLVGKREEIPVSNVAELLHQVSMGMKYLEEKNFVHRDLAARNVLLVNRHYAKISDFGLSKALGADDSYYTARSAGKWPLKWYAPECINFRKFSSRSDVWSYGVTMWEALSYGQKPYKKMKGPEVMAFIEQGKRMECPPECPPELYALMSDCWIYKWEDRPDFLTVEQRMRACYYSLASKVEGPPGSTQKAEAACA
# [4] = target: T1, Tyrosine-protein kinase ZAP-70 (Homo sapiens); conditions: at 10 µM
# [5] = target: Mast/stem cell growth factor receptor Kit (Homo sapiens) (UniProt P10721); conditions: at 1 µM
# [6] = target: Mast/stem cell growth factor receptor Kit (Homo sapiens) (UniProt P10721); conditions: at 10 µM
# [7] = target: RAF proto-oncogene serine/threonine-protein kinase (Homo sapiens) (UniProt P04049); conditions: at 1 µM
# [8] = target: RAF proto-oncogene serine/threonine-protein kinase (Homo sapiens) (UniProt P04049); conditions: at 10 µM
# [9] = target: Death-associated protein kinase 3 (Homo sapiens) (UniProt O43293); conditions: at 1 µM
# [10] = target: Death-associated protein kinase 3 (Homo sapiens) (UniProt O43293); conditions: at 10 µM
# Chain of Death-associated protein kinase 3 (Homo sapiens) (O43293 whole entry, looked up): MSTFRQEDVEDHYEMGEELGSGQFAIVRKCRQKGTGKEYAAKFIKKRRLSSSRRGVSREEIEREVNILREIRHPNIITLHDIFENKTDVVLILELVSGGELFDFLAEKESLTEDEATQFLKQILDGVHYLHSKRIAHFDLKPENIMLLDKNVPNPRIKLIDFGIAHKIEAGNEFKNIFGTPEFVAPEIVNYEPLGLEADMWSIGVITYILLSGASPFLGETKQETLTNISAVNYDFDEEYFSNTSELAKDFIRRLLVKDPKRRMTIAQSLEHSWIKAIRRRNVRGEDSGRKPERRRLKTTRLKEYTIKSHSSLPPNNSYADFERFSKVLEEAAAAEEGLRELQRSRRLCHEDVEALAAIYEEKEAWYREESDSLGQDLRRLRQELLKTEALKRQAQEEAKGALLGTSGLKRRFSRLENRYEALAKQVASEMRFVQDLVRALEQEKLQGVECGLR
# Chain of RAF proto-oncogene serine/threonine-protein kinase (Homo sapiens) (P04049 whole entry): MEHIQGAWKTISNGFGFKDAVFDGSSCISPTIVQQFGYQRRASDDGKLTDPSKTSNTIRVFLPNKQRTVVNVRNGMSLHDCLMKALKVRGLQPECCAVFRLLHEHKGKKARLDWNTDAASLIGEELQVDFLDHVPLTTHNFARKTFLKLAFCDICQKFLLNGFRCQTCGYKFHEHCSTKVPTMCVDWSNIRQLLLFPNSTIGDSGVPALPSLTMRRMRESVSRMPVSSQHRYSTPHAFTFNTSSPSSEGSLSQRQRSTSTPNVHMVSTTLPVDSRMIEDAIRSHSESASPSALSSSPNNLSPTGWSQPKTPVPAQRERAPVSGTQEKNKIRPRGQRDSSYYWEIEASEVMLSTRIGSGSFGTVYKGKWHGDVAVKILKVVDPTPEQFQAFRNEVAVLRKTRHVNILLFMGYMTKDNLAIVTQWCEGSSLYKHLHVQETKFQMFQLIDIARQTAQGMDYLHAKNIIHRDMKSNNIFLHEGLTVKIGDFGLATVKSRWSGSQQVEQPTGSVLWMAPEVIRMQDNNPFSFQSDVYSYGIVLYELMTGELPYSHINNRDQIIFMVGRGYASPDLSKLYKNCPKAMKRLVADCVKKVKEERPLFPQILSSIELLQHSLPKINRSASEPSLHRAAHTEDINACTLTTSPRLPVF
# Chain of Tyrosine-protein kinase Yes (Homo sapiens) (P07947 2-543 limits assumed): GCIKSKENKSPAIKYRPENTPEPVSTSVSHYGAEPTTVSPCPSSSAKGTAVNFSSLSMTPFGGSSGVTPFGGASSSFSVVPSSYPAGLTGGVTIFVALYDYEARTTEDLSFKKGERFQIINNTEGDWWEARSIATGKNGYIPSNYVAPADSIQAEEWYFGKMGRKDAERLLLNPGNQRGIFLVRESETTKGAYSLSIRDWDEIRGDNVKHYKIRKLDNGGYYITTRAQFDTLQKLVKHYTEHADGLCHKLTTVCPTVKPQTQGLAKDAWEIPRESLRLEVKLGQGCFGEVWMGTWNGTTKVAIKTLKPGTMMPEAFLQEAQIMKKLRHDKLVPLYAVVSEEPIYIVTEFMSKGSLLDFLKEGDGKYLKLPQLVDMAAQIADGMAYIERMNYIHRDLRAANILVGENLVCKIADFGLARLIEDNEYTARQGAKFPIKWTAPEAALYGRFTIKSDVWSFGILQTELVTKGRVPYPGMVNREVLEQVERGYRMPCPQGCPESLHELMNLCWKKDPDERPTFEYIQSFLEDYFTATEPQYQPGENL
# Chain of Mast/stem cell growth factor receptor Kit (Homo sapiens) (P10721 whole entry): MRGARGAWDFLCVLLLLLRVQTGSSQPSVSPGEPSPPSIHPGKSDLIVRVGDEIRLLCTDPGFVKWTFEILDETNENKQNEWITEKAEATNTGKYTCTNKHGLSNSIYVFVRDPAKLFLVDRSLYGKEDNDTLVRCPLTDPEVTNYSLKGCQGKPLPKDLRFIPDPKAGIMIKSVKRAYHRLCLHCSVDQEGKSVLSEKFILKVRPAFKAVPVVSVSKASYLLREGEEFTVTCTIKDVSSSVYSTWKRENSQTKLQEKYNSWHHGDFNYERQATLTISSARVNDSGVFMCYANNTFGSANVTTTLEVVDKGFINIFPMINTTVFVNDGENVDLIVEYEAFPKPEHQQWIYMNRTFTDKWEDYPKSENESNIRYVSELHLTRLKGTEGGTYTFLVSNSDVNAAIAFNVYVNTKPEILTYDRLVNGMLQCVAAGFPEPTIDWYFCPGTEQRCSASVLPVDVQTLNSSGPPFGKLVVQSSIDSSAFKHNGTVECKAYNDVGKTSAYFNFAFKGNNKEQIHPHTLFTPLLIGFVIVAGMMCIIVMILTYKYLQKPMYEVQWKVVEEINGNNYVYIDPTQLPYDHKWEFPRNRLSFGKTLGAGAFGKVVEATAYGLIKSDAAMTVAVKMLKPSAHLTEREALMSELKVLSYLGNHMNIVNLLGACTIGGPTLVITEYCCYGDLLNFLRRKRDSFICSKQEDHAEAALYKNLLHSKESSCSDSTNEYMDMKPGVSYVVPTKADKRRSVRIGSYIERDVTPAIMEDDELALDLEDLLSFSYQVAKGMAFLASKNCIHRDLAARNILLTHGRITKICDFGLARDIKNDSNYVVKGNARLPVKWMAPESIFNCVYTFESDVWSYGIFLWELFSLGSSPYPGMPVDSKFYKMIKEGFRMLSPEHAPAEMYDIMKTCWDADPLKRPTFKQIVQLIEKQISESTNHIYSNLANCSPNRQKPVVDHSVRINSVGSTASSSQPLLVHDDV
smiles,measurement,setting,value
CCc1nc(-c2ccc(OC)cc2)[nH]c1-c1ccncc1,residual activity,[1],123%
same,residual activity,[2],101%
same,residual activity,[3],119%
same,residual activity,[4],121%
same,residual activity,[5],127%
same,residual activity,[6],104%
c1cc(-c2cnn3cc(-c4ccc(OCCN5CCCCC5)cc4)cnc23)ccn1,residual activity,[1],7%
same,residual activity,[2],0%
same,residual activity,[4],101%
same,residual activity,[7],82%
same,residual activity,[8],47%
same,residual activity,[5],5%
same,residual activity,[6],2%
O=C1NC(=O)c2c1c1c3ccccc3n3c1c1c2c2ccccc2n1C1CCC3O1,residual activity,[3],132%
same,residual activity,[4],125%
same,residual activity,[9],80%
same,residual activity,[10],78%
same,residual activity,[7],77%
same,residual activity,[8],98%
N#Cc1cnc2cnc(NCc3cccnc3)cc2c1Nc1ccc(F)c(Cl)c1,residual activity,[4],38%
Oc1ccc(Nc2nc(-c3ccc(Cl)cc3)cs2)cc1,residual activity,[4],130%
C[S+]([O-])c1ccc(-c2nc(-c3ccc(F)cc3)c(-c3ccncc3)[nH]2)cc1 (configuration not stated),residual activity,[2],45%
same,residual activity,[3],124%
same,residual activity,[4],130%
same,residual activity,[9],98%
same,residual activity,[10],100%
same,residual activity,[7],17%
same,residual activity,[8],3%
same,residual activity,[5],119%
same,residual activity,[6],102%
CCn1cnc2c(Nc3cccc(Cl)c3)nc(N[C@@H]3CCCC[C@@H]3N)nc21,residual activity,[1],7%
same,residual activity,[2],1%
same,residual activity,[3],93%
same,residual activity,[4],95%
same,residual activity,[10],55%
same,residual activity,[7],68%
same,residual activity,[8],23%
same,residual activity,[6],86%
N/C(=N\[N+](=O)[O-])N/N=C\c1ccc(-c2cccc([N+](=O)[O-])c2)o1,residual activity,[2],100%
same,residual activity,[3],99%
same,residual activity,[4],100%
same,residual activity,[7],88%
same,residual activity,[8],80%
COc1cc(OC)c(/C=C2\C(=O)Nc3ccccc32)c(OC)c1,residual activity,[2],78%
same,residual activity,[3],90%
same,residual activity,[4],82%
same,residual activity,[10],96%
same,residual activity,[7],67%
same,residual activity,[8],67%
same,residual activity,[5],98%
same,residual activity,[6],105%
CC(C)[C@H](CO)Nc1nc(Nc2cccc(Cl)c2)c2ncn(C(C)C)c2n1,residual activity,[1],4%
same,residual activity,[2],0%
same,residual activity,[9],96%
same,residual activity,[7],73%
same,residual activity,[8],43%
same,residual activity,[5],117%
same,residual activity,[6],98%
O=C1c2ccccc2-c2nc3nnnn3nc21,residual activity,[3],111%
same,residual activity,[4],120%
same,residual activity,[10],114%
same,residual activity,[8],101%
CC(=O)O/N=C1\C(=C2\C(=O)Nc3cc(Br)ccc32)Nc2ccccc21,residual activity,[4],87%
CN[C@@H]1C[C@H]2O[C@@](C)([C@@H]1OC)n1c3ccccc3c3c4c(c5c6ccccc6n2c5c31)C(=O)NC4,residual activity,[7],109%
CC(C)(C)c1cc(C=C(C#N)C#N)cc(Br)c1O,residual activity,[7],99%
same,residual activity,[5],113%
same,residual activity,[6],102%
